Test results as given in PubChem BioAssay.

Tests used:
[1] = system: Botulinum neurotoxin type F light chain protease (Clostridium botulinum); test: Clostridium botulinum type F light chain protease inhibitors, microsphere substrate cleavage, validation (AID 588459); settings: multiplex microsphere protease substrate cleavage assay, flow cytometry; at 10 µM; hits give high values
[2] = target: Botulinum neurotoxin type A (Clostridium botulinum) (UniProt P0DPI0); test: BoNT/A light chain protease inhibitors, biochemical, multiplex microsphere flow cytometry, validation set (AID 588460); settings: at 10 µM, hits give high values
[3] = target: Lethal factor (Bacillus anthracis) (UniProt P15917); test: Bacillus anthracis lethal factor inhibition, microsphere flow cytometry protease assay, validation at 10 µM (AID 588461); settings: multiplex microsphere protease cleavage assay, hits give high values

Measured: inhibition

Chain of Botulinum neurotoxin type A (Clostridium botulinum) (P0DPI0 whole entry, looked up): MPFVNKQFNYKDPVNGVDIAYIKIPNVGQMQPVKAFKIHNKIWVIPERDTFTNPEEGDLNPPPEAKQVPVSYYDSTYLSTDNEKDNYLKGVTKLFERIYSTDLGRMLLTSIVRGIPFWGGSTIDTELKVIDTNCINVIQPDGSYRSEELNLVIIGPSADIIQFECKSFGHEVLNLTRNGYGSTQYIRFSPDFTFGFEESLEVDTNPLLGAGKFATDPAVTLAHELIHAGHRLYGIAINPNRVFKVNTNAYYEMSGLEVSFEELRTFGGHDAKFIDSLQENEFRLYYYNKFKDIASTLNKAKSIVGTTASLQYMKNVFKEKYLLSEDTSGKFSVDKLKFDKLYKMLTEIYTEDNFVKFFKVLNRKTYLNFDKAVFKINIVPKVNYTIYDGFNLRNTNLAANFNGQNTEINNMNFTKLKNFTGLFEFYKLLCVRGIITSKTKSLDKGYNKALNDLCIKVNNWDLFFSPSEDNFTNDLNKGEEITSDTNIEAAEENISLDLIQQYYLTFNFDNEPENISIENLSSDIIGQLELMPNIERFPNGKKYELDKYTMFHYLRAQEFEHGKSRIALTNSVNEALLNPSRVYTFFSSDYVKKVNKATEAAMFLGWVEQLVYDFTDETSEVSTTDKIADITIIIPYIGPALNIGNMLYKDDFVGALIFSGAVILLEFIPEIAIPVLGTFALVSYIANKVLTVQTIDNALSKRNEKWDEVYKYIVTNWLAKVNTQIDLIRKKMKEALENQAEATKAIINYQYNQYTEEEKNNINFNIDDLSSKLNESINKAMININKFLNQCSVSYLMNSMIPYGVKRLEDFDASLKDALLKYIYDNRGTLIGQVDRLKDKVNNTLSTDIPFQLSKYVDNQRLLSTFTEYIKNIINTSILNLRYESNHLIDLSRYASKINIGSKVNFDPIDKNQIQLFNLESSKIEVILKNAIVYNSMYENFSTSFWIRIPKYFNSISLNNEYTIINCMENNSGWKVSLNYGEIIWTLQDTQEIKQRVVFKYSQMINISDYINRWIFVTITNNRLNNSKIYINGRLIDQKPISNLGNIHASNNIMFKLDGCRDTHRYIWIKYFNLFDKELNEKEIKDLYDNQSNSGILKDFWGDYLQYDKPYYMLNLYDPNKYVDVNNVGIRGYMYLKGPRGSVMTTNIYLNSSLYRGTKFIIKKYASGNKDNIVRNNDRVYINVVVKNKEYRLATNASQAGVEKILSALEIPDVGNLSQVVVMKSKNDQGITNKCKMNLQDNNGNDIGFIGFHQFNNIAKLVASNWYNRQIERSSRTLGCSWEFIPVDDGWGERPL
Chain of Lethal factor (Bacillus anthracis) (P15917 whole entry, looked up): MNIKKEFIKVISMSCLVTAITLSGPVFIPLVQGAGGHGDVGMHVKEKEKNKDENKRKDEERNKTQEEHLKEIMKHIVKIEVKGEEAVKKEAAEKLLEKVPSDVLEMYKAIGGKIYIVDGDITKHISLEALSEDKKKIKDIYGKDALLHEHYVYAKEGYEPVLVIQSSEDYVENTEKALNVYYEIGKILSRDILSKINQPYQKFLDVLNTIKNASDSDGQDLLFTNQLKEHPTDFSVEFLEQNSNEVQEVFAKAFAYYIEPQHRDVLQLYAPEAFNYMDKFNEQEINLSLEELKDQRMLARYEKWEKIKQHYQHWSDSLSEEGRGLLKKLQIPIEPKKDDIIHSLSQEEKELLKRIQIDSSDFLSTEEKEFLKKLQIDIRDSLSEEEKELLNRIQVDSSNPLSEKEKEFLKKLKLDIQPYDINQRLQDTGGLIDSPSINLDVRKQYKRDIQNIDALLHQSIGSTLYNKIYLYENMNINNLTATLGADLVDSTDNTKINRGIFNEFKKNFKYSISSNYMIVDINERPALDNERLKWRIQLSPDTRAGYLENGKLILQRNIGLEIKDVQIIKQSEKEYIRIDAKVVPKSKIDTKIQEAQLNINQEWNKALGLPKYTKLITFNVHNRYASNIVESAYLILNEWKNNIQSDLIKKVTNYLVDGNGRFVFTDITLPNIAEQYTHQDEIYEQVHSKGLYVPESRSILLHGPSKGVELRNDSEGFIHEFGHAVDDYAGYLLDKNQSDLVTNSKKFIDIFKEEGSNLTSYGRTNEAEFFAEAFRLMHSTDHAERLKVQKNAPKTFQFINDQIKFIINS

O=C(COc1ccccc1)Nc1ccc2c(c1)C(=O)N(CC1CCCO1)C2=O (configuration not stated)
inactive: [1] -0.5% | [2] -0.9% | [3] 4.5%

COc1ccc(NC2=C(Cl)C(=O)N(c3ccccc3)C2=O)c(OC)c1
inactive: [1] 3.7% | [2] 1% | [3] -0.3%

CC(=O)[C@@]1(O)CC[C@H]2[C@@H]3CCC4=CC(=O)CC[C@]4(C)[C@H]3[C@@H](O)C[C@@]21C
inactive: [1] 2.3% | [2] -1.1% | [3] 1.8%

O=C(NCC1CCCCN1)c1cc(OCC(F)(F)F)ccc1OCC(F)(F)F (configuration not stated)
inactive: [1] -0.8% | [2] -0.3% | [3] -2%

Cc1nnc(SCC(=O)N2CCCC(C(=O)c3ccc(Cl)cc3)C2)o1 (configuration not stated)
inactive: [1] 2.8% | [2] 0.9% | [3] -6.4%

CCOc1ccc(OCCSc2nc3ccccc3[nH]2)cc1
inactive: [1] -6.7% | [2] -1.3% | [3] -1.8%

NC(=O)C1CCCNC1 (configuration not stated)
inactive: [1] 1.6% | [2] -0.4% | [3] 5.4%

CC(C)=CC/C=C1\CCC(C(=O)O)C(C(=O)O)C1 (configuration not stated)
inactive: [1] -1.1% | [2] -1.6% | [3] -3.4%

Cc1ccnc(NS(=O)(=O)c2ccc(N)cc2)n1
inactive: [1] 5.2% | [2] -0.3% | [3] -1.5%

Cc1cccc(OCC(=O)Nc2ccc(C(=O)NCC(C)C)cc2)c1
inactive: [1] 4.2% | [2] 0.3% | [3] -4.3%

Cc1cccc(C(=O)c2cccc(C)c2)c1
inactive: [1] -4.8% | [2] -0.8% | [3] -11.4%

O=C(O)c1cc(-c2ccccc2)nc2ccccc12
inactive: [1] -1.1% | [2] -0.1% | [3] -9.8%

O=c1[nH]c(=O)n([C@H]2C[C@H](O)[C@@H](CO)O2)cc1C(F)(F)F
inactive: [1] -1% | [2] 0% | [3] 3.3%

Cc1ccccc1C(=O)Nc1ccccc1C(=O)NCC(C)C
inactive: [1] -5.7% | [2] -0.4% | [3] 1.2%

COc1ccc(-c2noc(-c3ccccc3-c3ccccc3)n2)cc1
inactive: [1] -1.9% | [2] -0.7% | [3] -1.9%

COc1ccc(-c2coc3cc(OC(=O)N4CCOCC4)ccc3c2=O)cc1
inactive: [1] 4.3% | [2] -1.4% | [3] -0.4%

COc1ccc2[nH]c3c(c2c1)CCNC3C1CC=C(C)CC1 (configuration not stated)
inactive: [1] -1.7% | [2] 0.2% | [3] 3.8%

C[C@H]1C[C@H]2[C@@H]3CCC4=CC(=O)C=C[C@]4(C)[C@@]3(Cl)[C@@H](O)C[C@]2(C)[C@@]1(O)C(=O)CO
inactive: [1] 4.5% | [2] -0.1% | [3] 2.1%

Cc1ccccc1-c1coc2cc(O)ccc2c1=O
inactive: [1] -3.4% | [2] 0.2% | [3] 1.6%

O=C(Cc1c[nH]c2ccccc12)OCCOC(=O)Cc1c[nH]c2ccccc12
inactive: [1] 0.9% | [2] -0.1% | [3] -5.9%

COc1cccc(OCC(O)CO)c1 (configuration not stated)
inactive: [1] -1.4% | [2] -1.1% | [3] -9.1%

CCn1c(/C=C/c2ccccc2)nc2ccccc2c1=O
inactive: [1] 2.4% | [2] -1.7% | [3] 7.2%

Cc1ncc([N+](=O)[O-])n1CC(O)CCl (configuration not stated)
inactive: [1] 3.5% | [2] -0.1% | [3] 2.5%

CCC(=O)c1ccc(O)cc1
inactive: [1] 1.2% | [2] -0.4% | [3] -1.2%

NS(=O)(=O)c1cc2c(cc1Cl)NC(C1C[C@H]3C=C[C@@H]1C3)NS2(=O)=O (some centres not stated)
inactive: [1] 1.4% | [2] 1% | [3] -3.2%

CCN(CC)C(=O)c1ccc(O)c(OC)c1
inactive: [1] -2.8% | [2] -0.4% | [3] -6.3%

CSCC[C@H](NC(=O)Nc1ccc(C)cc1C)C(=O)O
inactive: [1] -2.1% | [2] 1.4% | [3] 0.5%

Cc1nc(NCc2ccco2)c(C#N)c2c1COC(C)(C)C2
inactive: [1] 1% | [2] -1.2% | [3] -0.5%

CCN(CC)CCOC(=O)C(c1ccccc1)c1ccccc1
inactive: [1] 1.8% | [2] -1.6% | [3] -3.7%
